This is an account of results in PubChem BioAssay.

Results filed as inconclusive are left out. Activity calls are given as the source filed them. Cut-off read from the data, not from the text of the source, unless noted: active = percent of DMSO control GFP below about 86%; inactive = the rest, inconclusive results apart.

A short description of experiment [1]: yeast TOR pathway RPL19A-GFP modulators, primary screen, cell-based, S. cerevisiae, multiplex flow cytometry (AID 1862).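 Note: lower values mimic rapamycin by blocking the RPL19A rise seen in DMSO cells.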 The note with it: S. cerevisiae RPL19A-GFP strain, flow cytometry fluorescence, 3 h; at 10 µM; stronger effect = lower value.
Experiment [2] is described as follows: modulators of MEP2-GFP levels in yeast, primary screen, S. cerevisiae, multiplex flow cytometry (AID 1867;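 active = GFP response, as percent of the DMSO control, above the screen-wide mean plus 3 SD, about 139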;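 note: median GFP channel fluorescence of barcode-gated MEP2-GFP cells measured by flow cytometry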). The note with it: S. cerevisiae MEP2-GFP strain, 3 h, at 10 µM, stronger effect = higher value, 100% means same as DMSO wells.
The nature of experiment [3]: modulators of CIT2-GFP expression in yeast, primary screen, S. cerevisiae, GFP fusion, multiplex flow cytometry (AID 1870;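 active = percent response above a set limit, the screen-wide mean plus 3 SD, cut at about 130% in these data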;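 note: barcoded CIT2-GFP strain pooled with four other GFP strains with rapamycin as positive control; median GFP fluorescence per well over plate mean of DMSO wells so 100% = DMSO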). The following applies: 3 h, at 10 µM, stronger effect = higher value.
Experiment [4] in a line: modulators of LAP4-GFP expression in yeast, primary screen, S. cerevisiae, multiplex flow cytometry (AID 1873;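 active = GFP signal, as percent of the solvent control, above the screen mean plus 3 SD, about 149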). The note with it: 3 h, at 10 µM, stronger effect = higher value.
The nature of experiment [5]: modulators of AGP1-GFP expression in yeast TOR pathway, primary screen, cell-based, multiplex flow cytometry, S. cerevisiae (AID 1887;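 active = GFP signal above the screen-wide mean plus 3 SD, that is over about 124.5% of the solvent control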;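 note: AGP1-GFP fusion strain of S. cerevisiae within a five-strain barcoded multiplex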). The note with it: 3 h, at 10 µM, stronger effect = higher value.
A short description of experiment [6]: inhibitors of CD8+ T cell-vesicle binding, pilot screen, LFA-1/ICAM-1 modulator project, MLPCN validation set, flow cytometry (AID 2523;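 active = response below a set limit, under 55% cells CD8-positive and vesicle-bound, and CD8 cells' 90th-percentile brightness under 279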;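 for vesicle binding response: mean PE anti-B7-1 fluorescence of CD8+ cells relative to row control; 100% = QL9-loaded vesicles with DMSO vehicle in the same plate row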). The following applies: 2C mouse CD8+ T cells, at 7 µM, stronger effect = lower value; double positive events: measured here: CD8+/vesicle+ event percentage.
Experiment [7] addresses Integrin beta-1 (Homo sapiens) + Integrin alpha-4 (Homo sapiens) (UniProt P13612+P05556). The experiment can be described thus: inhibition of HUTS-21 binding to VLA-4, pilot screen, VLA-4 allosteric modulator project, U937 cells, HUTS-21 mAb, flow cytometry, validation set (AID 2674;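 active = inhibition above 50%, about 3 SD of the validation set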;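 note: antibody binding induced by the VLA-4 ligand LDV present at three times its Kd; 0% = LDV ligand with antibody and no compound and 100% = antibody without LDV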). The following applies: HUTS-21 LIBS mAb binding, at 6.7 µM, stronger effect = higher value, binding induced by LDV ligand.

The nature of experiment [8]: superoxide lowering in aged yeast cells, pilot screen, validation compound set (AID 2706;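 active = superoxide response below 65% of plate, a cut near 3 SD across the whole screen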;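 note: yeast exposed to compound for one week at 30 degrees C before staining; 100% = mean of all compound wells on the same plate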). The following applies: S. cerevisiae aging, superoxide DHE fluorescence; at 10 µM; stronger effect = lower value.
For experiment [9], the target named is Beta-adrenergic receptor kinase 1 (Homo sapiens) (UniProt P25098). Nature of the experiment: GRK2 binders displacing RNA aptamer, biochemical, validation, human GRK2, bead flow cytometry (AID 488806;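 active = aptamer binding inhibition above 30%, about 3 SD of noise from non-fluorescent compounds; inactive = inhibition at or below 30%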). The note with it: bead-bound GRK2, FAM-aptamer displacement, at 10 µM, stronger effect = higher value.
Sequence of Beta-adrenergic receptor kinase 1 (Homo sapiens) (P25098 whole entry, looked up): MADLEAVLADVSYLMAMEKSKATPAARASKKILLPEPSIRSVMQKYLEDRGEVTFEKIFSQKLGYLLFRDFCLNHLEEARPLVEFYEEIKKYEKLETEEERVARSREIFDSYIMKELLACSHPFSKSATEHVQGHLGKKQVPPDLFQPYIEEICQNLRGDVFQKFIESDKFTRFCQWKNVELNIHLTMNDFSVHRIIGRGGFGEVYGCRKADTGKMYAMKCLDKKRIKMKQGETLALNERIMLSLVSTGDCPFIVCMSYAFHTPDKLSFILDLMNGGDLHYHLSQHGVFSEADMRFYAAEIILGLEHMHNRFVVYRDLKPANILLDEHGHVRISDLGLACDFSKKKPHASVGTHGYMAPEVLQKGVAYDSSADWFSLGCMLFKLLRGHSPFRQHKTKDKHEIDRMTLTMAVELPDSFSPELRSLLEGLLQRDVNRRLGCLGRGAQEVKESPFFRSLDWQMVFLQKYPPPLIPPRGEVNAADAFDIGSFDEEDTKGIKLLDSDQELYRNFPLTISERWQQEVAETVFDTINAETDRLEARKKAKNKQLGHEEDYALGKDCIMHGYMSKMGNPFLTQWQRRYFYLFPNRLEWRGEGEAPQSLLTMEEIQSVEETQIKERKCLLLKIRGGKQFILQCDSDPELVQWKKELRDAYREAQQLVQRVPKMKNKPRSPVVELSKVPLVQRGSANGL
The target of experiment [10] is Beta-2 adrenergic receptor (Homo sapiens) (UniProt P07550). The experiment can be described thus: beta2AR agonists driving receptor internalization, pilot screen, cell-based, FAP fluorogen, flow cytometry, validation set (AID 504459;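 active = percent response above 42, roughly 3 SD of non-fluorescent test compounds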;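 note: agonist-driven loss of surface beta2AR via internalization measured by FAP dye flow cytometry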). The following applies: Am2.2-beta2AR cells, FAP surface receptor flow cytometry; at 10 µM; stronger effect = higher value.
Sequence of Beta-2 adrenergic receptor (Homo sapiens) (P07550 whole entry, looked up): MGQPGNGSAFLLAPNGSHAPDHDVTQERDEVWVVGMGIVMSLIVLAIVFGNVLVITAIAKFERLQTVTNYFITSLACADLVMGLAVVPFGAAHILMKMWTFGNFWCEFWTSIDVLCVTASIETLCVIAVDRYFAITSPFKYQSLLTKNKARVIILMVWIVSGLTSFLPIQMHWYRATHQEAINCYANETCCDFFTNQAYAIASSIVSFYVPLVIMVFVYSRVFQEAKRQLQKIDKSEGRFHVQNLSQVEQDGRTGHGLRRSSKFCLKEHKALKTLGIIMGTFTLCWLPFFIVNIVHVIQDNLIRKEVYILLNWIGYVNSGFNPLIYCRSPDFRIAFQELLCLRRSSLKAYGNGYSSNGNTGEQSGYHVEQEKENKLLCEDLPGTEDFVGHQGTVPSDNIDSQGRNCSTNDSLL
Experiment [11] concerns the target AP-2 complex subunit beta (Homo sapiens) (UniProt P63010). Nature of the experiment: inhibitors of arrestin peptide binding to AP2, pilot screen, biochemical, validation set, GST-AP2 beads, flow cytometry (AID 504541;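 active = inhibition above 54%, about 3 SD of non-fluorescent compounds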;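 note: AP2 carries R879A mutation and is captured from E. coli lysate; bead-bound FITC arrestin peptide fluorescence measuring arrestin peptide binding to AP2; 0% = DMSO wells and 100% = excess unlabeled arrestin peptide control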). The following applies: FITC arrestin peptide, at 10 µM, stronger effect = higher value, AP2 beta2 appendage fragment, R879A mutant.
The nature of experiment [12]: yeast V-ATPase proton transport modulators, S. cerevisiae, pHLuorin, HTS validation (AID 504600; in the data active = response above about 15%;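 note: plate controls were DMSO for no effect and reference compound for full effect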). The following applies: S. cerevisiae pHLuorin cytosolic pH, at 10 µM, stronger effect = higher value.
The subject of experiment [13] is anti-desmoglein-3 scFv antibody binding to human DSG3. Nature of the experiment: inhibitors of anti-DSG3 scFv binding to DSG3, pilot screen, biochemical, validation compound set, bead-based, flow cytometry (AID 588368;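 active = binding below the plate cutoff, the plate median minus 3 SD, with a reading above zero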;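 note: signal is the median channel fluorescence of bead-bound GFP antibody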). The following applies: Protein G beads, DSG3-Fc, scFv-GFP binding, at 10 µM, stronger effect = lower value.
Experiment [14] in a line: inhibitors of fungal efflux pumps CDR1, CDR2, MDR1, pilot screen, validation compound set, multiplex, phenotypic (AID 588506;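 active = efflux inhibition above 0.42, the validation set average plus 4 SD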;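 note: Nile Red retained in cells so higher fluorescence means more efflux inhibition; 0 = negative control wells and 1 = enniatin B 25 µM full block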). The following applies: S. cerevisiae pump-expressing triplex, Nile Red efflux flow cytometry; at 10 µM; stronger effect = higher value; the pumps come from Candida albicans.
In experiment [15] the target is ATP-binding cassette sub-family B member 6 (Homo sapiens) (UniProt Q9NP58). Nature of the experiment: ABCB6 transporter inhibitors, pilot screen, K562-ABCB6 cells, flow cytometry, validation set (AID 588550;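 active = inhibition above the screen-wide mean plus 3 SD, about 51%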;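 note: 0% = DMSO wells and 100% = benzethonium chloride 70 µM positive control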). The following applies: K562-ABCB6 porphyrin accumulation, 1 h, at 10 µM, stronger effect = higher value.
Sequence of ATP-binding cassette sub-family B member 6 (Homo sapiens) (Q9NP58 whole entry, looked up): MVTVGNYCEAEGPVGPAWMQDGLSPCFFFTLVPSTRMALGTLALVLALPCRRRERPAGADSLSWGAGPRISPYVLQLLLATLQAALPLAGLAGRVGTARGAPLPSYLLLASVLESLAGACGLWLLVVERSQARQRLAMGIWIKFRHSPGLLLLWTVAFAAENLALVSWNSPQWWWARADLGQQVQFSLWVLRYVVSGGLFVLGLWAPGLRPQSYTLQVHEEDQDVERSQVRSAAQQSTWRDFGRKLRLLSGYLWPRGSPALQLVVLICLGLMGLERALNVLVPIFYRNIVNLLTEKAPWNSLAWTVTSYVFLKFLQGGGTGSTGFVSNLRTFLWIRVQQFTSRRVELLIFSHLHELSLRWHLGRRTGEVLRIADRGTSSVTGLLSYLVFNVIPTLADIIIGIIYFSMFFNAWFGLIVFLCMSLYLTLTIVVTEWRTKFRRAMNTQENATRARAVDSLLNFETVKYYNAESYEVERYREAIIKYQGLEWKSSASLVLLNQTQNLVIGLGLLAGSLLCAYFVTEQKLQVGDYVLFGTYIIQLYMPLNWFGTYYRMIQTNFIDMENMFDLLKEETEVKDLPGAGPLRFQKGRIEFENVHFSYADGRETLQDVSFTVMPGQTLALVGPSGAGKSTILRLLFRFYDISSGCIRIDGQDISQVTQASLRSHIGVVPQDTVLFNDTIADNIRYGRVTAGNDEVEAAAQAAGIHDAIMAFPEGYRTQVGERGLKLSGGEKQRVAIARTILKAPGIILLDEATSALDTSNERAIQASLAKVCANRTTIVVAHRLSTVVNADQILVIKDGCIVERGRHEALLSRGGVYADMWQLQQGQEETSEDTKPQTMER
The nature of experiment [16]: promoters of myeloid differentiation in arrested cells, primary screen, cell-based, GFP/MAC1 double positive, flow cytometry, validation set (AID 588685;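 active = differentiation response of at least 50%, scaled between solvent and reference control, from cells with both markers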;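 note: compound exposure lasts four days before antibody staining and flow analysis; 0% = DMSO wells and 100% = 5 µM fulvestrant positive control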). The following applies: ER-HoxA9 marrow cells, stronger effect = higher value, normalized: vehicle 0, fulvestrant 100.

Sequence of AP-2 complex subunit beta (Homo sapiens) (P63010 whole entry, looked up, the tested form may be a part, one chain of several): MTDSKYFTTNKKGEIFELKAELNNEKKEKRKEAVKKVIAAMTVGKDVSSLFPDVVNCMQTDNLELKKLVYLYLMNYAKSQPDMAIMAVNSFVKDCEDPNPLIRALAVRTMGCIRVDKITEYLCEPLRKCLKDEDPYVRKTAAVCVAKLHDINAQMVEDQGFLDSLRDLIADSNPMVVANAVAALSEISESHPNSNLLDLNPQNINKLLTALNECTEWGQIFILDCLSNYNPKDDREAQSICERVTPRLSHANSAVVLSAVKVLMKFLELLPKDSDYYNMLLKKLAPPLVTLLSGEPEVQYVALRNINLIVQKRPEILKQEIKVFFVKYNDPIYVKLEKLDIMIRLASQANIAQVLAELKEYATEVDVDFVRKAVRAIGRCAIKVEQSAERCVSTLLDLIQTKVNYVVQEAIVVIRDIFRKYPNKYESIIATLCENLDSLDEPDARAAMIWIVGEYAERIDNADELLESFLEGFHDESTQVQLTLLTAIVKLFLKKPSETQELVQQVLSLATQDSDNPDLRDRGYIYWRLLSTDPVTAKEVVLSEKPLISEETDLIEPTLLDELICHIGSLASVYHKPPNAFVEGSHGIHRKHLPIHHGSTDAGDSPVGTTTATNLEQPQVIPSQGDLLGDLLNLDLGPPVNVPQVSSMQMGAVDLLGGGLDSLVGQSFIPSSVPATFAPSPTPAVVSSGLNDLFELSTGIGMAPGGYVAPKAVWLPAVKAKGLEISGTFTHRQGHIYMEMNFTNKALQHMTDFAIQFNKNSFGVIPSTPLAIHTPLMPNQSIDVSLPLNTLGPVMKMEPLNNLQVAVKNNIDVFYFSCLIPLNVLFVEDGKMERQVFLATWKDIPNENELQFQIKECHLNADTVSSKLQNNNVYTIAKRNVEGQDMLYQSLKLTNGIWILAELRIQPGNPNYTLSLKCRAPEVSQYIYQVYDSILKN
Sequence of Integrin beta-1 (Homo sapiens) + Integrin alpha-4 (Homo sapiens) (P05556 whole entry, looked up): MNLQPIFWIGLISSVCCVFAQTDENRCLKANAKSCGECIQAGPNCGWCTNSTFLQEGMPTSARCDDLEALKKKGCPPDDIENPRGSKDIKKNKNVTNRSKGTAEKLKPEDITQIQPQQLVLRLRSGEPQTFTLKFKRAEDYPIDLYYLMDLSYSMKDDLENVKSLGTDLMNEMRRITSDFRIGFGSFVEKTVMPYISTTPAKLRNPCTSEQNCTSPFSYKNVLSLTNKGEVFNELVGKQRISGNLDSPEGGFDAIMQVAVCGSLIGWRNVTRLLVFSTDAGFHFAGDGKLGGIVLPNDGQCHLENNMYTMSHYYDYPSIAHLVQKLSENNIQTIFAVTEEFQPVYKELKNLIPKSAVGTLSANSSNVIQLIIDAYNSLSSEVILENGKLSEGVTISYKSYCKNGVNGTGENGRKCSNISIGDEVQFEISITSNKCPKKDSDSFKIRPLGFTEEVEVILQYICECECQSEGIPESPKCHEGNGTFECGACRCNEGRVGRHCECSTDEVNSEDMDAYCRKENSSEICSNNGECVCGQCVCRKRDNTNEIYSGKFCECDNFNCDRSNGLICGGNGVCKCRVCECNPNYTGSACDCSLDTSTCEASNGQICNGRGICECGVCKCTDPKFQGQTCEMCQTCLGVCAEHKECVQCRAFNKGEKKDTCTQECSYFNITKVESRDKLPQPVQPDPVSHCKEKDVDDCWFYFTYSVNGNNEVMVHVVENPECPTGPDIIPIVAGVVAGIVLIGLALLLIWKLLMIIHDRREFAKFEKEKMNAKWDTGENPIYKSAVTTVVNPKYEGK
Sequence of Integrin beta-1 (Homo sapiens) + Integrin alpha-4 (Homo sapiens) (P13612 whole entry, looked up): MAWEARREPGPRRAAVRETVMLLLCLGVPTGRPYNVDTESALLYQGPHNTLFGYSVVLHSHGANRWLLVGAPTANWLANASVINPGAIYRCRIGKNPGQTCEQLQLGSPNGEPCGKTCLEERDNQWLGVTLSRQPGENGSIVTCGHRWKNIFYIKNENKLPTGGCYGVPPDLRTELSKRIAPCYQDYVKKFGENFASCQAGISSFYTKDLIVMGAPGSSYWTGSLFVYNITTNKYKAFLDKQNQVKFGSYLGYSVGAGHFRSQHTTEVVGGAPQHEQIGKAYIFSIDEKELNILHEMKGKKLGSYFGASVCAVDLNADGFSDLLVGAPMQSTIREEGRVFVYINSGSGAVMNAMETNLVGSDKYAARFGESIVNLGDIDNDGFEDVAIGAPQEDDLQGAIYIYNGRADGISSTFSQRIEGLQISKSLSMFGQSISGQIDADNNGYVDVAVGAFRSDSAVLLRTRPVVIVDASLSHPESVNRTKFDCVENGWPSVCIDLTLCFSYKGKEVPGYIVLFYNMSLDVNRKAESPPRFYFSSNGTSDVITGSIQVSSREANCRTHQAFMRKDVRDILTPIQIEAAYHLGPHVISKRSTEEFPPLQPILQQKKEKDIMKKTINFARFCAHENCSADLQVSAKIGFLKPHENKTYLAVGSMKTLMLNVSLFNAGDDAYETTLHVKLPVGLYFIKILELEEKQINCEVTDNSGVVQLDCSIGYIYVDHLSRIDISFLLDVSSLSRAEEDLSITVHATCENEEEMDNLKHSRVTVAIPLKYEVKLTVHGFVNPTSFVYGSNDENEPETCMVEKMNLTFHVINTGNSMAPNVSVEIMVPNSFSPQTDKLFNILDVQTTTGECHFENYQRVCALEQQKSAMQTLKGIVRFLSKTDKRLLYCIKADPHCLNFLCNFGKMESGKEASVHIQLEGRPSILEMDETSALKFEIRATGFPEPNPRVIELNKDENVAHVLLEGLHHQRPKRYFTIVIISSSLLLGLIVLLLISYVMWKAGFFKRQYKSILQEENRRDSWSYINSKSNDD

Regarding `CC(C)CC(=O)NC(NC(=O)CC(C)C)c1cccc([N+](=O)[O-])c1`, the percent of DMSO control GFP in [1] was 101% (inactive). Further, the values for the GFP response vs DMSO in experiment [2] and in [4] were 102% (inactive) and 100% (inactive), respectively. Moreover, the percent response of DMSO control in experiment [3] is 111% (inactive). Moreover, the GFP response, % of DMSO in experiment [5] was 100% (inactive). This compound gave a double positive events in [6] of 60.1%. Also, in [6], the vesicle binding response was 118% (inactive). Also, the inhibition is 1.59% (inactive) in experiment [7], 7.92% (inactive) in experiment [11] and 11% (inactive) in experiment [15]. Also, the superoxide response (% of plate) in experiment [8] is 118% (inactive). For the same compound, in [9], the aptamer binding inhibition is 19% (inactive). Also, the response in experiment [10] was 3.17% (inactive); in experiment [12] it was 3.51% (inactive). Besides, the binding (% of control) in experiment [13] was 99% (inactive). For the same compound, the efflux inhibition (fraction of control) in [14] is 0.09 (inactive). Further, the differentiation response in [16] was -8.96% (inactive).

As to `CC(=O)N1c2ccccc2C(C)=CC1(C)C`, the percent of DMSO control GFP in experiment [1] is 101% (inactive). In addition, the results for the GFP response vs DMSO in experiment [2] and in [4] were 107% (inactive) and 104% (inactive), respectively. Moreover, the percent response of DMSO control in experiment [3] is 98.3% (inactive). The GFP response, % of DMSO in [5] is 125% (inactive). The compound further returned a double positive events in experiment [6] of 64.4%. In addition, the vesicle binding response in [6] is 199% (inactive). In addition, the inhibition in [7] was -17.3% (inactive); in [11] it was -16.5% (inactive); in experiment [15], 2% (inactive). The superoxide response (% of plate) in [8] is 112% (inactive). In experiment [9], the aptamer binding inhibition is 2% (inactive). The response in experiment [10] was -23.5% (inactive); in experiment [12] it was -0.45% (inactive). The binding (% of control) in experiment [13] is 109% (inactive). Besides, in experiment [14], the efflux inhibition (fraction of control) was -0.04 (inactive). Moreover, the differentiation response in experiment [16] was -1.05% (inactive).

Turning to `COc1cc(C(=O)NCCc2c[nH]c3ccccc23)ccc1OCc1c(C)noc1C`, the percent of DMSO control GFP in experiment [1] was 96.7% (inactive). In addition, the results for the GFP response vs DMSO in experiment [2] and in [4] were 106% (inactive) and 120% (inactive), respectively. The percent response of DMSO control in [3] is 98.6% (inactive). Also, the GFP response, % of DMSO in experiment [5] was 93.5% (inactive). Further, in [6], the double positive events was 56%. For the same compound, in experiment [6], the vesicle binding response was 295% (inactive). For the same compound, the figures for the inhibition in experiment [7], in experiment [11] and in experiment [15] were -15.4% (inactive), -0.24% (inactive) and 3% (inactive), respectively. Besides, the superoxide response (% of plate) in [8] was 110% (inactive). In addition, the aptamer binding inhibition in [9] is 0% (inactive). Moreover, the figures for the response in experiment [10] and in experiment [12] were 6.37% (inactive) and 1.87% (inactive), respectively. The binding (% of control) in [13] was 107% (inactive). Besides, the efflux inhibition (fraction of control) in experiment [14] is -0.03 (inactive). Further, the differentiation response in [16] is 10.4% (inactive).

For the compound `COc1ccccc1N=CC1=C(O)CC(c2ccccc2)CC1=O` (stereo not given), in experiment [1], the percent of DMSO control GFP is 92.6% (inactive). Moreover, the GFP response vs DMSO in [2] was 111% (inactive); in experiment [4] it was 82.5% (inactive). Further, the percent response of DMSO control in experiment [3] was 96.6% (inactive). Further, the GFP response, % of DMSO in experiment [5] was 88.9% (inactive). The compound also showed a double positive events in experiment [6] of 64.4%. For the same compound, the vesicle binding response in [6] was 153% (inactive). In addition, the values for the inhibition in experiment [7], in experiment [11] and in experiment [15] were -36.2% (inactive), -4.2% (inactive) and 12% (inactive), respectively. Further, the superoxide response (% of plate) in experiment [8] was 95.6% (inactive). In addition, in [9], the aptamer binding inhibition is 2% (inactive). For the same compound, the response is 1.28% (inactive) in [10] and 4.13% (inactive) in [12]. The binding (% of control) in [13] was 103% (inactive). Further, in experiment [14], the efflux inhibition (fraction of control) is -0.24 (inactive). For the same compound, in experiment [16], the differentiation response was 2.46% (inactive).

Consider `COc1ccc(CN2CCCC(C(=O)c3ccc(Cl)cc3)C2)cc1Cn1cccn1` (stereo not given), for which, in experiment [1], the percent of DMSO control GFP is 104% (inactive). For the same compound, the GFP response vs DMSO in experiment [2] was 105% (inactive); in experiment [4], 95.9% (inactive). In [3], the percent response of DMSO control is 99.7% (inactive). Also, in experiment [5], the GFP response, % of DMSO was 100% (inactive). For the same compound, the double positive events in experiment [6] turned out to be 61.3%. The vesicle binding response in experiment [6] was 182% (inactive). The inhibition in [7] was -9.13% (inactive); in experiment [11], -0.55% (inactive); in experiment [15] it was 12% (inactive). Besides, in experiment [8], the superoxide response (% of plate) is 79.4% (inactive). In experiment [9], the aptamer binding inhibition is -4% (inactive). Also, the results for the response in experiment [10] and in experiment [12] were 30.8% (inactive) and 1.1% (inactive), respectively. Further, the binding (% of control) in [13] is 98.5% (inactive). For the same compound, in experiment [14], the efflux inhibition (fraction of control) was 0.05 (inactive). Also, the differentiation response in [16] was -3.11% (inactive).
